Compounds without any hit were thinned out: in the full panel of roughly 79,000, 15% have a hit. The source made the active and inactive calls. Rule as the data show it: active = growth inhibition above about 70%; inactive = the rest.
Tests used:
[1] = NCI Yeast Anticancer Drug Screen. Data for the rad52 strain (AID 147);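 also: 0% = growth of vehicle-treated control cultures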; details: S. cerevisiae rad52 mutant growth inhibition, hits give high values
Method in brief: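 Inhibition of yeast growth, referenced to vehicle controls, was the measured output for a strain with defective DNA damage repair.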

[2] = NCI Yeast Anticancer Drug Screen. Data for the wt1 strain (AID 149);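 also: 0% = growth of vehicle-treated wt1 cultures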; details: S. cerevisiae wt1 strain (SPY 50644) growth inhibition, hits give high values
Method in brief: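 Compounds are added to wt1 yeast cultures. Growth is then measured. Inhibition is expressed relative to vehicle-treated controls.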

[3] = NCI Yeast Anticancer Drug Screen. Data for the rad50EPP+ strain (AID 151);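 also: 0% = growth of vehicle-treated control cultures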; details: S. cerevisiae rad50 mutant strain, hits give high values
Method in brief: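 Genetically defined yeast (rad50EPP+, DNA damage repair alteration) is grown with compound, and inhibition of growth is expressed relative to vehicle-treated controls.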

[4] = NCI Yeast Anticancer Drug Screen. Data for the mgt1 strain (AID 153); details: S. cerevisiae mgt1 mutant growth inhibition, hits give high values
Method in brief: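 In the mgt1 strain, test compounds were added and growth inhibition was determined relative to vehicle-treated controls.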

[5] = NCI Yeast Anticancer Drug Screen. Data for the rad50 strain (AID 155);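 also: 0% = growth of vehicle-only cultures of the same strain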; details: S. cerevisiae rad50 strain growth inhibition, hits give high values
Method in brief: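 Inhibition values express reduced yeast growth in compound-treated cultures relative to vehicle-treated controls.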

[6] = NCI Yeast Anticancer Drug Screen. Data for the mec2-1 strain (AID 157); details: S. cerevisiae mec2-1 strain, hits give high values
Method in brief: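 Each compound was tested on mec2-1 yeast, a strain altered in DNA damage repair or cell cycle control. Growth inhibition is reported relative to vehicle.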

[7] = NCI Yeast Anticancer Drug Screen. Data for the rad14 strain (AID 159);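 also: 0% = growth of vehicle-treated control cultures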; details: S. cerevisiae rad14 strain growth inhibition, hits give high values
Method in brief: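 A mutant yeast strain defective in DNA damage repair is treated with compound; inhibition of its growth is scored against untreated, vehicle-exposed cultures.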

[8] = NCI Yeast Anticancer Drug Screen. Data for the sgs1 mgt1 strain (AID 161);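 also: 0% = growth of cultures given vehicle only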; details: S. cerevisiae sgs1 mgt1 strain, hits give high values
Method in brief: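 Mutant yeast exposed to compound; growth scored against vehicle-only wells.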

[9] = NCI Yeast Anticancer Drug Screen. Data for the CLN2oe strain (AID 163);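 also: 0% = growth of vehicle-only control cultures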; details: S. cerevisiae CLN2oe strain, hits give high values
Method in brief: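 First, the altered yeast strain was treated with each compound; second, its growth was measured; finally, inhibition was derived by comparison with vehicle controls.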

[10] = NCI Yeast Anticancer Drug Screen. Data for the cln2 rad14 strain (AID 165);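 also: 0% = growth equal to vehicle treated cultures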; details: S. cerevisiae cln2 rad14 strain, hits give high values
Method in brief: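 Test compounds were added to cln2 rad14 yeast cultures; inhibition of growth was then determined by comparison with vehicle treatment.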

[11] = NCI Yeast Anticancer Drug Screen. Data for the bub3 strain (AID 167); details: S. cerevisiae bub3 mutant strain, hits give high values
Method in brief: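 Steps: expose the mutant yeast strain to compound; grow alongside vehicle-treated cultures; measure growth; express inhibition against the vehicle cultures.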

[12] = NCI Yeast Anticancer Drug Screen. Data for the wt2 strain (AID 169);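 also: 0% = growth of vehicle-treated yeast cultures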; details: S. cerevisiae wt2 strain growth inhibition, hits give high values
Method in brief: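 The panel's yeast strains carry defined changes in DNA repair or cell cycle genes. Each strain is grown with compound, and growth loss is scored relative to vehicle.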

[13] = NCI Yeast Anticancer Drug Screen. Data for the mlh1 strain (AID 171);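 also: 0% = growth of vehicle-treated control cultures of the same strain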; details: S. cerevisiae mlh1 strain growth inhibition, hits give high values
Method in brief: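 Inhibition values reflect reduced yeast growth in the presence of compound, referenced to vehicle controls, using a strain chosen for its alteration in DNA repair or cell cycle control.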

[14] = NCI Yeast Anticancer Drug Screen. Data for the sgs1 strain (AID 173);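 also: 0% = growth of vehicle-only control cultures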; details: S. cerevisiae sgs1 mutant, hits give high values
Method in brief: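 Vehicle-treated cultures served as reference for growth inhibition of a yeast strain altered in DNA damage repair or cell cycle control after compound exposure.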

[15] = NCI Yeast Anticancer Drug Screen. Data for the rad18 strain (AID 177); details: S. cerevisiae rad18 mutant growth inhibition, hits give high values
Method in brief: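 Steps: expose repair-mutant yeast to compound; measure growth; express as inhibition relative to vehicle control.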

[16] = NCI Yeast Anticancer Drug Screen. Data for the mlh1 rad18 strain (AID 175); details: S. cerevisiae mlh1 rad18 strain growth inhibition, hits give high values
Method in brief: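 Inhibition values reflect reduced growth of mutant yeast versus vehicle-treated controls following compound exposure; the mutations affect DNA damage repair.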

[17] = at 5.0 µM (retest, dose inferred, filed as 0.5)
[18] = at 50.0 µM (retest, dose inferred, filed as 5.0)

Measured: growth inhibition

O=C(O)c1c2ccc(Cl)cc2nc2[nH]c(=O)[nH]c(=O)c12
active: [11]; [18] 82% | [11]; at 50.0 µM 79.5%
inactive: [1]; at 1.2 µM -38% | [1]; at 3.7 µM -34% | [1]; at 11.0 µM -25% | [1]; at 33.0 µM -30% | [1]; at 100.0 µM -13% | [2]; at 1.2 µM -37% | [2]; at 3.7 µM -35% | [2]; at 11.0 µM -44% | [2]; at 33.0 µM -38% | [2]; at 100.0 µM -18% | [3]; at 1.2 µM -13% | [3]; at 3.7 µM -46% | [3]; at 11.0 µM -10% | [3]; at 33.0 µM 28% | [3]; at 100.0 µM 50% | [4]; at 1.2 µM -37% | [4]; at 3.7 µM -31% | [4]; at 11.0 µM -35% | [4]; at 33.0 µM -5% | [4]; at 100.0 µM 17% | [5]; at 1.2 µM -56% | [5]; at 3.7 µM -28% | [5]; [17] 47% | [5]; at 11.0 µM -32% | [5]; at 33.0 µM -23% | [5]; [18] 45% | [5]; at 50.0 µM 29.4% | [5]; at 100.0 µM 36% | [6]; at 1.2 µM -63% | [6]; at 3.7 µM -50% | [6]; [17] 47% | [6]; at 11.0 µM -37% | [6]; at 33.0 µM -43% | [6]; [18] 52% | [6]; at 50.0 µM 36.9% | [6]; at 100.0 µM -30% | [7]; at 1.2 µM -14% | [7]; at 3.7 µM -16% | [7]; at 11.0 µM -21% | [7]; at 33.0 µM -22% | [7]; at 100.0 µM 3% | [8]; [17] 13% | [8]; [18] 26% | [8]; at 50.0 µM 27.6% | [9]; at 1.2 µM -45% | [9]; at 3.7 µM -33% | [9]; at 11.0 µM -24% | [9]; at 33.0 µM -13% | [9]; at 100.0 µM -1% | [10]; [17] 64% | [10]; [18] 12% | [10]; at 50.0 µM 9.2% | [11]; at 1.2 µM -57% | [11]; at 3.7 µM -40% | [11]; [17] 36% | [11]; at 11.0 µM -29% | [11]; at 33.0 µM -5% | [11]; at 100.0 µM 50% | [12]; at 1.2 µM -30% | [12]; at 3.7 µM -33% | [12]; at 11.0 µM -25% | [12]; at 33.0 µM -23% | [12]; at 100.0 µM 4% | [13]; at 1.2 µM -29% | [13]; at 3.7 µM -24% | [13]; at 11.0 µM -29% | [13]; at 33.0 µM -11% | [13]; at 100.0 µM 30% | [14]; at 1.2 µM -39% | [14]; at 3.7 µM -31% | [14]; at 11.0 µM -26% | [14]; at 33.0 µM -10% | [14]; at 100.0 µM 1% | [15]; at 1.2 µM -21% | [15]; at 3.7 µM -17% | [15]; at 11.0 µM -9% | [15]; at 33.0 µM -1% | [15]; at 100.0 µM 7%

CN1C(=O)C(CC(=O)O)NC1=S (stereo not drawn)
active: [14]; at 100.0 µM 70%
inactive: [1]; at 1.2 µM 0% | [1]; at 3.7 µM 0% | [1]; at 11.0 µM -1% | [1]; at 33.0 µM 6% | [1]; at 100.0 µM 22% | [2]; at 1.2 µM -2% | [2]; at 3.7 µM -2% | [2]; at 11.0 µM 1% | [2]; at 33.0 µM 3% | [2]; at 100.0 µM 11% | [3]; at 1.2 µM -1% | [3]; at 3.7 µM -3% | [3]; at 11.0 µM -2% | [3]; at 33.0 µM -10% | [3]; at 100.0 µM -5% | [4]; at 1.2 µM -3% | [4]; at 3.7 µM -2% | [4]; at 11.0 µM 1% | [4]; at 33.0 µM 21% | [4]; at 100.0 µM 27% | [5]; at 1.2 µM -1% | [5]; at 3.7 µM -2% | [5]; [17] 20% | [5]; at 11.0 µM 2% | [5]; at 33.0 µM 9% | [5]; [18] 14% | [5]; at 50.0 µM 61.9% | [5]; at 100.0 µM 25% | [6]; at 1.2 µM 1% | [6]; at 3.7 µM 3% | [6]; [17] 2% | [6]; at 11.0 µM 4% | [6]; at 33.0 µM 15% | [6]; [18] 27% | [6]; at 50.0 µM 33.9% | [6]; at 100.0 µM 47% | [7]; at 1.2 µM 0% | [7]; at 3.7 µM 0% | [7]; at 11.0 µM -1% | [7]; at 33.0 µM 16% | [7]; at 100.0 µM 39% | [8]; [17] -1% | [8]; [18] 17% | [8]; at 50.0 µM 58.2% | [9]; at 1.2 µM -3% | [9]; at 3.7 µM -3% | [9]; at 11.0 µM -1% | [9]; at 33.0 µM -2% | [9]; at 100.0 µM 2% | [10]; [17] -10% | [10]; [18] 12% | [10]; at 50.0 µM 2.1% | [11]; at 1.2 µM -4% | [11]; at 3.7 µM -7% | [11]; [17] -10% | [11]; at 11.0 µM -3% | [11]; at 33.0 µM 3% | [11]; [18] 2% | [11]; at 50.0 µM 65.8% | [11]; at 100.0 µM 43% | [12]; at 1.2 µM -2% | [12]; at 3.7 µM 0% | [12]; at 11.0 µM 3% | [12]; at 33.0 µM 7% | [12]; at 100.0 µM 20% | [13]; at 1.2 µM -2% | [13]; at 3.7 µM 0% | [13]; at 11.0 µM 4% | [13]; at 33.0 µM 11% | [13]; at 100.0 µM 46% | [14]; at 1.2 µM 0% | [14]; at 3.7 µM 5% | [14]; at 11.0 µM 9% | [14]; at 33.0 µM 24% | [16]; [17] -11% | [16]; [18] 62% | [16]; at 50.0 µM 25.7% | [15]; at 1.2 µM 1% | [15]; at 3.7 µM 0% | [15]; at 11.0 µM -9% | [15]; at 33.0 µM 15% | [15]; at 100.0 µM 45%

Reference: PubChem BioAssay (NCI)
